# This is part of a sample that, as a whole, favours compounds with a hit. Of some 83,000 tested, about 20% had one in any assay.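 Single-concentration screen, 48 h exposure, 96-well plates. Endpoint: percent growth. Below 10 = active.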 Unmarked numbers belong to inactive results. The source made the active and inactive calls.
# How the values were obtained:
# Assay in all cases: NCI-60 one-dose screen, 48 h (100 = growth as untreated, 0 = no growth, -100 = all killed)
# Conditions in all cases: 10 µM unless noted
# NCI-H23 lung = system: NCI-H23 lung
# NCI-H226 lung = system: NCI-H226 lung
# NCI-H322M lung = system: NCI-H322M lung
# HOP-62 NSCLC = system: HOP-62 NSCLC
# NCI-H460 lung = system: NCI-H460 lung
# HOP-92 NSCLC = system: HOP-92 NSCLC
# NCI-H522 lung = system: NCI-H522 lung
# A549/ATCC NSCLC = system: A549/ATCC NSCLC
# 786-0 renal = system: 786-0 renal
# COLO 205 colon = system: COLO 205 colon
# DU-145 prostate = system: DU-145 prostate
# K-562 leukemia = system: K-562 leukemia
# MALME-3M melanoma = system: MALME-3M melanoma
# MDA-MB-231 breast = system: MDA-MB-231 breast
# RXF 393 renal = system: RXF 393 renal
# SF-268 CNS = system: SF-268 CNS
# SF-295 CNS = system: SF-295 CNS
# SF-539 CNS = system: SF-539 CNS
# UACC-257 melanoma = system: UACC-257 melanoma
# M14 melanoma = system: M14 melanoma
Compound,growth (NCI-H23 lung),growth (NCI-H226 lung),growth (NCI-H322M lung),growth (HOP-62 NSCLC),growth (NCI-H460 lung),growth (HOP-92 NSCLC),growth (NCI-H522 lung),growth (A549/ATCC NSCLC),growth (786-0 renal),growth (COLO 205 colon),growth (DU-145 prostate),growth (K-562 leukemia),growth (MALME-3M melanoma),growth (MDA-MB-231 breast),growth (RXF 393 renal),growth (SF-268 CNS),growth (SF-295 CNS),growth (SF-539 CNS),growth (UACC-257 melanoma),growth (M14 melanoma)
CCOC(=O)CC1C(COC(=O)NC)OC(n2cnc3c(NC(=O)Nc4ccccc4)ncnc32)C1O[Si](C)(C)C(C)(C)C (stereo not given),81%,55.5%,91.1%,77.4%,13.2%,62.1%,45.3%,51.3%,72.5%,67.4%,58.7%,28.7%,53.5%,71.7%,35%,59.9%,66.1%,33.4%,59.2%,57.1%
CCN1C(=O)N(CC)C2Nn3c(s/c(=C4\C(=O)N(CCC(C)C)c5ccccc54)c3=O)=NC21 (stereo not given),87.8%,83.9%,92.4%,89.2%,106%,73.2%,50.4%,90%,57.1%,73.2%,96.3%,26.1%,79.8%,78.3%,84.5%,82.5%,98.5%,86.8%,66.3%,56.6%
C=C1CC[C@H](C(C)C)[C@@H]2[C@H]1[C@H]1CC(=C)[C@@H](O)CC[C@@](C)(O)[C@@H]2O1,81.6%,95.2%,95.4%,84.3%,108%,86.3%,89.5%,86.2%,82.6%,117%,102%,97.8%,98%,105%,108%,94.7%,98.4%,98.1%,86.2%,98.6%
O=C(CSc1nc2ccccc2[nH]1)Nc1cccc(Cl)c1,98.4%,101%,96.3%,94.9%,103%,90.6%,89%,111%,101%,108%,101%,100%,97.2%,76.5%,114%,97.1%,104%,103%,117%,105%
COc1ccc(C2C(N)=NNC2c2cccc(O)c2)cc1 (stereo not given),90.2%,84%,90.6%,90.2%,115%,88.3%,89.2%,99.8%,108%,125%,125%,89%,88.5%,104%,97.2%,99.4%,92.1%,95.4%,107%,104%
NC(=O)C1(Nc2ccc(Br)cc2)CCCC1,97.5%,98.9%,107%,103%,110%,110%,92.9%,103%,102%,104%,119%,116%,108%,101%,115%,106%,106%,89.8%,101%,97.1%
COc1cc(/C=C/c2ccccc2)cc(OC)c1,86.6%,92%,114%,108%,106%,69.9%,84.1%,95.4%,97.9%,114%,94.3%,93%,105%,91%,118%,92.7%,95.7%,93.1%,103%,101%
Cc1cc2nc3cc(C)c(N)cc3[n+](-c3ccccc3)c2cc1N,39.8%,71.2%,93.8%,52.7%,65.6%,41.5%,38.4%,75.1%,58.6%,61.1%,72.9%,32.4%,48.7%,90.3%,91.7%,24%,34.5%,50.5%,32.6%,89.5%
COc1ccc(C(=O)/C=C/c2sc(Cl)nc2Cl)cc1,8.44% (active),40.7%,93.1%,68.3%,29.5%,32.8%,19.1%,78.1%,18.5%,1.55% (active),61.9%,9.56% (active),32.1%,38.7%,24.6%,31.9%,52.3%,-20.5% (active),72.8%,6.12% (active)
NCCNc1nc2ccccc2c2c(=O)c3cccc(F)c3sc12,70%,78.5%,64.7%,58%,13.8%,59.9%,59.2%,41.1%,76.7%,26.6%,37%,17.2%,88.4%,44.7%,83.3%,61.6%,91.7%,59.2%,101%,83.3%
CCCCOc1nc2ccc(OC)cc2cc1-c1cc(-c2ccc(Cl)cc2)nc(-c2ccc(Cl)cc2)c1,102%,103%,99.7%,110%,107%,97.6%,98.7%,99.3%,112%,112%,114%,106%,100%,93.5%,101%,99.8%,98.1%,98.3%,99.6%,111%
C=C(C)C1CCC2(C)OC2C1 (stereo not given),111%,98.8%,94.9%,94.6%,103%,117%,105%,127%,98.7%,142%,122%,135%,95.7%,102%,204%,115%,96.7%,103%,132%,108%
CCCCCCn1c(-c2ccc(C(=O)O/N=C(\N)c3ccc(OC)cc3)cc2)nc(-c2ccccc2)c1-c1ccccc1,-63.9% (active),62.6%,69.4%,26.4%,-10.3% (active),-63% (active),-59% (active),-33.9% (active),-66.8% (active),-14% (active),-73.6% (active),-35.3% (active),-18.2% (active),-24% (active),-59.6% (active),3.04% (active),1.78% (active),-84.1% (active),48.3%,40.9%
CCOC(=O)/C(C#N)=C\Nc1ccc2ncnc(Nc3ccc(Cl)cc3Cl)c2c1,99.5%,99.8%,75.6%,101%,84.8%,56.5%,95.8%,72.1%,82.6%,108%,55.9%,59.7%,140%,85.2%,77%,73%,82.2%,92.7%,97.2%,106%
Brc1ccc2[nH]cc(-c3nc(-c4c[nH]c5ccncc45)cs3)c2c1,-41.6% (active),89.7%,-18.6% (active),-79.1% (active),-91.1% (active),-34.3% (active),-68.4% (active),-77.6% (active),-91.3% (active),-76.4% (active),-91.4% (active),-61.5% (active),-83.6% (active),-84.4% (active),-91.8% (active),-65.7% (active),-84.8% (active),-94.9% (active),-23.2% (active),-73.3% (active)

# — PubChem BioAssay (NCI)
